Screening results from PubChem BioAssay.
Most compounds without a hit are left out; they make up all but 8.1% or so of the library.
MCF10A rerep: DNA re-replication induction in MCF 10a cells. MCF 10A DNA re-replication, Hoechst nuclear intensity, 48 h. Potency, µM (series often up to 46.1 µM), for the others: at the top dose activity, positive = re-replication, most hits filed as activators. actives 2.9% (n = 350,000). AID 624296; also: % of control where 0% means no effect; nearly all actives have a fitted effect of over 50% in size
KB-3-1 tox: KB-3-1 parental cell cytotoxicity. Potency, µM (top dose mostly 46.1 µM), most hits filed as cytotoxic. AID 1347075. actives 1.4% (n = 400,000). KB-3-1 viability, CellTiter-Glo ATP luminescence, 72 h; also: % is scaled to controls: 0 for no effect and ±100 for the full control effect; nearly all actives have a fitted effect of over 60% in size
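Luminescent ATP read-out (CellTiter-Glo) measures survival of drug-naive KB-3-1 cells after 72 h compound exposure at 37 °C. Titration series was screened from lowest to highest concentration, with DMSO vehicle plates as background controls.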
SW480 rerep: DNA re-replication induction in SW480 cells | SW480 DNA re-replication, Hoechst DNA content imaging, 48 h | Potency, µM (top dose mostly 46.1 µM), for inactives: top-dose re-replication activation, usual class: activators | actives 1.8% (n = 340,000); also: % of control where 0% means no effect; nearly all actives have a fitted effect of over 55% in size
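Hoechst fluorescence of nuclei (405 nm excitation, 500-530 nm emission) measured by plate-scanning imager after 48 hr compound exposure at 37 C; re-replication scored as increased number of nuclei with elevated intensity.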
ELG1 repair inh: ELG1-dependent DNA repair inhibition. HEK293T ELG1-luciferase reporter, luminescence, 16 h; DNA damage induced by 5-fluorouridine. Potency, µM (series often up to 46.1 µM), for inactives: top-dose activity change, negative = inhibition, usual class: inhibitors. actives 2.3% (n = 330,000). AID 504467; also: % is scaled to controls: 0 for no effect and ±100 for the full control effect; nearly all actives have a fitted effect of over 55% in size
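5-Fluorouridine DNA damage + compound/DMSO, 2,000 cells/well, 16 h, 37 °C/5% CO2. ONE-Glo, 30 min RT, luminescence. Readout = decrease in reporter signal.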
KB-V1 cytotox: KB-V1 MDR subline cytotoxicity | KB-V1 MDR cells viability, CellTiter-Glo, 72 h | Potency, µM (series often up to 46.1 µM), usual class: cytotoxic | actives 3.4% (n = 400,000) | AID 1347076; also: % is scaled to controls: 0 for no effect and ±100 for the full control effect; nearly all actives have a fitted effect of over 60% in size
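Cytotoxicity via CellTiter-Glo luminescence after 72 h compound exposure at 37 degrees C. Cells: drug-selected KB-V1 line, DMEM phenol-red free plus 10% FBS. Compounds tested at multiple concentrations; normalized data fitted to concentration-effect curves.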
Starred values were filed as active, the others as inactive; i = inactive; ? = inconclusive; . = no result given; [ ] = dose if it differs, or a comment. Calls follow the shape of the dose curve; as a rule, active = well fitted curve in the direction sought with a large enough effect; inconclusive = small, poorly fitted or top-dose-only effect, or another doubt; inactive = no such curve, though single readings can be large; an effect the other way counts as inactive or inconclusive. Potency is read from the fitted curve at half-maximal effect.

SMILES | MCF10A rerep | KB-3-1 tox | SW480 rerep | ELG1 repair inh | KB-V1 cytotox
COc1cc2c(cc1OC)C1(Nc3c-2c(-c2ccccc2)nn3-c2ccccc2)C(=O)Nc2ccccc21 (centres undefined) | ? | ? | 5.17µM* | ? | ?
Cc1ccc(S(=O)(=O)Nc2ccccc2/C=N/c2nc3ccccc3n2C(C)C)cc1 | 20.6µM* | i | 8.1% | ? | i
Cc1ccc(C(=O)NCCSCc2ccc(Cl)cc2Cl)cc1[N+](=O)[O-] | ? | i | 4.3% | ? | i
COc1ccc(C(=O)c2c(C(F)(F)F)oc3c2C(=O)c2ccccc2C3=O)cc1 | 4.11µM* | ? | 5.17µM* | 10.3µM* | ?
CC(=O)c1c(C)[nH]c(C(=O)CN(C)CC(=O)Nc2ccccc2Cl)c1C | ? | i | -4.0% | 18.3µM* | i
COc1ccc(CN(C)C(=O)COC(=O)c2c(-c3ccccc3Cl)noc2C)cc1 | -6.6% | i | -2.5% | ? | ?
COc1ccc(COC(=O)NC2CCN(S(=O)(=O)c3ccc(OC)cc3)CC2)cc1 | 5.2% | i | -0.9% | ? | 7.31µM*
COCCNC(=O)Cc1c(C)c2c(cc(C)c3c(C(C)(C)C)coc32)oc1=O | 5.8µM* | ? | 16.4µM* | 6.4% | ?
C/C(=C\C(=O)c1ccccc1)NCc1ccc(F)cc1 | 14.4% | i | -1.3% | ? | i
O=C(NC1CCCCCCC1)c1cnccn1 | 0.2% | i | -10.4% | ? | i
O=S(=O)(Nc1nc2ccccc2nc1Cl)c1ccccc1 | 0.5% | i | 5.2% | -5.5% | i
Cc1occc1C(=O)N/N=C/C1=C(N2CCOCC2)C(=C\c2ccc(Cl)cc2Cl)/CC1 | 2.06µM* | i | 2.91µM* | ? | ?
Cc1cc(C)nc(NN=CC2=C(N3CCOCC3)/C(=C/c3ccc(Cl)cc3)CC2)n1 | ? | i | 20.6µM* | . | i
COc1cc2c(cc1OC)CN(CC(=O)Nc1ccccc1C(=O)NCc1ccccc1)CC2 | ? | i | 2.4% | 23.1µM* | ?
CCN1C(=NCC(C)C)N[C@@H](c2cccc(C(F)(F)F)c2)C(C(=O)OC)=C1C | -30.4% | i | -3.2%[9.22 µM] | 8.3% | i
COc1cc(C(=O)N2CCN(c3ccc([N+](=O)[O-])cc3)CC2)ccc1OCc1c(C)noc1C | -2.1% | i | -5.3% | -12.7% | ?
O=[N+]([O-])c1ccccc1S(=O)(=O)N1CCN(c2ccccn2)CC1 | 15.2% | i | 20.8% | 8.1% | i
Cc1cccc(NC(=O)Nc2ccc(C#N)cc2)n1 | 14.6µM* | ? | ? | -12.9% | ?
Cc1cc(N(C)C)ccc1N=Nc1ccc2ncccc2c1 | 0.6% | i | -2.8% | ? | i
O=Cc1ccc(OCCOc2ccc([N+](=O)[O-])cc2)cc1 | 0.7% | i | 2.3% | -0.9% | i
CSc1nc2ccccc2cc1/C=C(\C#N)c1cccc(C)c1 | 10.3µM* | 14.6µM* | ? | -1.9% | 14.6µM*
COc1ccc(-c2cc(C(=O)NCc3ccccc3)c3c(-c4ccccc4)[nH]nc3n2)cc1 | . | i | . | . | ?
Nc1ccc(C(=O)N/N=C/c2sc(N3CCOCC3)nc2-c2ccccc2)cc1 | 14.7% | i | -7.6% | ? | i
CNC(=S)N/N=C/c1ccco1 | 0.5% | i | 16.4µM* | ? | i
CCOc1ccc(S(=O)(=O)Nc2ccccc2SC)cc1 | -9.0% | ? | 6.2% | -0.1% | 16.4µM*
CCC(=NCCc1c(C)[nH]c2ccccc12)C1=C(O)CC(c2ccccc2)CC1=O (centres undefined) | 4.11µM* | 4.61µM* | 10.3µM* | 8.2µM* | 3.66µM*
O=C(N/N=C/c1cccs1)c1n[nH]c2c1CCC2 | 8.2µM* | 5.8µM* | 11.6µM* | ? | ?
CCN(CC)c1ccc(NC(=O)c2ccc3c(c2)c(C)c(C)n3C)cc1 | ? | 23.1µM* | ? | ? | 16.4µM*
